Reference: the supplement of paper PMC6555819

tested on: PPARg:RXRa IVT, anti-PPARg (NR concentration 270 nM, RXRa partner concentration 90 nM); test: PBM binding z-score (relative to random genomic background probes); higher = stronger binding; sequences stand for … in GC…GCGATTGACAGCGTAGAATGAAGG
How it was run: (§1)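 For binding z-scores, the reference was random background probes on custom Agilent 4×180K protein-binding microarrays. These arrays were incubated 1 h with ligand-free nuclear receptor dimers in PBS pH 7.4, 2% milk, 0.02% Triton X-100, 1 mM DTT, 0.2 mg/mL BSA and 0.4 mg/ml salmon testes DNA. Fluorescence was scanned after antibody detection of each partner (one per run) and regression-normalized.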

| Sequence | PBM binding z-score |
| --- | --- |
| ATCTCTAGGTAAGACACAGTTCAGTGAAGAACGC | 1.34 |
| CCGACTGGGGCAAGGTTACGATAACGCACAGCCA | 3.57 |
| AATACAGGGTCACTAGTCCAGAGTAGGTACGAAT | 4.67 |
| ACTTACTGGTCAACGAGGTTATAGCACGCGTATA | 1.65 |
| TAGCCTAGGTCATTCAGCGGCCAGTATAGAAAGC | 2.65 |
| CCTACTGGGCCATCAGGTCATTCATATCAACGTT | 4.74 |
| CCTACTGGCCCATTCAGAGGTCATTGATCATATG | 0.996 |
| GCTTGTAGTTCAAGGTTAAGAAAGACTAAGCTAA | 0.825 |
| TCTAGTTGGTCACTGAGGTCACACACGACGGGTA | 4.25 |
| ACTGACGGGTCAACGAGGTTATAGCACGCGTATA | 2.54 |
| ATCTCTAGGTAAGACGCAGTTCAGTGAAGAACGC | 0.781 |
| GGAATGAGGGCAAAGTTGATAGCATCTGTCGACG | 4.71 |
| CGTCCAAGGTCAAGGTCAGTAAAAGAGACTCGAA | 4.49 |
| TCTATTAGTTGATTAGGGCTACCGAAACAGCGGA | 0.487 |
| TCTAGTTGGTCAAAGATCACACACTCGAAATGCG | 2.84 |
| AGTCAGAGTTCAGGACGAGGTAACGTAAAGCACG | 0.676 |
| CGAACTAGGTCACGGACAGTGAATCTCCGCACGC | 9.1 |
| TCATATAGGTAAAAGCTAGGTGAAAGTCCGATCT | 2.83 |
| TCGAGTAGGTAACCAATGGGGCATTCAGCTTTCT | 1.74 |
| TCGAGTAGGTTAGCAATGGGGCATTCAGCTTTCT | 1.46 |

| Sequence | PBM binding z-score |
| --- | --- |
| ATGTCTAGGTAACCAAGTTCAGTGAATGCCGAAC | 2.35 |
| TCTATTAGTTGAAGGGCAAGCGACGAGTCCGTTT | 0.635 |
| TCTGCGAGGTCAGTTGGTCAGCTAACGAGCTGCC | 3.25 |
| AGAATGAGGTTACCAAAGATCCGGGAAACGCTTG | 3.61 |
| GCTAGCAGGCCATTTGGGTCACTCCATGACGGGC | 1.98 |
| CTCGAAAGGTCGGTTGAGGTGAGGATACGGATAA | 1.07 |
| CCTATTAGTTGACCATAATGGCAACCGAAGCTCG | 0.551 |
| CCTACTGGACCACGAAAGGTCATTGATTCAGTGA | 3.26 |
| CTTCAAAGTTCAAGGTAACGTAACAGAAAGCAGC | 1.36 |
| TCGAGTAGGTTACCAATCGGGCATTCAGCTTTCT | 2.4 |
| AGAACGAGGGCAATGAGATGATAGCACGGGTGGC | 2.47 |
| CCGAGTAGGTTTTGGGGCATTCAGGCAACGGTGA | 0.696 |
| CCTATTAGTTGACCATAAGTGCAACCGAAGCTCG | 0.364 |
| TCATATAGGTAAATGCTAGGTGAAAGTTCGATCT | 3.4 |
| CGTCCAAGGTCAGAGCGGTCAGTGAATGCCGAGT | 2.2 |
| TAGCCTAGGTCCTGGGCCAGTATACCACGCGAAC | -0.0166 |
| GGAACGACGGCAAAGTTGATAGCATCTGTCGACG | -0.552 |
| GTACCAAGGTGAGTAGGTCGTTGATGAGTAGGCG | 2.68 |
| CGAACTAGGTCCAGGACAGTGAATCTCCGCACGC | 0.856 |

tested on: PPARg DBDmut:RXRa IVT, anti-PPARg (DBD mutation: PPARg1 K132A/R137A, NR concentration 270 nM, RXRa partner concentration 90 nM); test: as above
How it was run: as §1

| Sequence | PBM binding z-score |
| --- | --- |
| ATCTCTAGGTAAGACACAGTTCAGTGAAGAACGC | 1.21 |
| CCGACTGGGGCAAGGTTACGATAACGCACAGCCA | -0.0114 |
| AATACAGGGTCACTAGTCCAGAGTAGGTACGAAT | 0.95 |
| ACTTACTGGTCAACGAGGTTATAGCACGCGTATA | 1.75 |
| TAGCCTAGGTCATTCAGCGGCCAGTATAGAAAGC | 0.127 |
| CCTACTGGGCCATCAGGTCATTCATATCAACGTT | 0.597 |
| CCTACTGGCCCATTCAGAGGTCATTGATCATATG | -0.258 |
| GCTTGTAGTTCAAGGTTAAGAAAGACTAAGCTAA | 0.1 |
| TCTAGTTGGTCACTGAGGTCACACACGACGGGTA | 2.09 |
| ACTGACGGGTCAACGAGGTTATAGCACGCGTATA | 0.338 |
| ATCTCTAGGTAAGACGCAGTTCAGTGAAGAACGC | -0.276 |
| GGAATGAGGGCAAAGTTGATAGCATCTGTCGACG | 1.48 |
| CGTCCAAGGTCAAGGTCAGTAAAAGAGACTCGAA | 0.553 |
| TCTATTAGTTGATTAGGGCTACCGAAACAGCGGA | 0.367 |
| TCTAGTTGGTCAAAGATCACACACTCGAAATGCG | 1.33 |
| AGTCAGAGTTCAGGACGAGGTAACGTAAAGCACG | 0.355 |
| CGAACTAGGTCACGGACAGTGAATCTCCGCACGC | 8.25 |
| TCATATAGGTAAAAGCTAGGTGAAAGTCCGATCT | 1.06 |
| TCGAGTAGGTAACCAATGGGGCATTCAGCTTTCT | -0.421 |
| TCGAGTAGGTTAGCAATGGGGCATTCAGCTTTCT | -0.902 |

| Sequence | PBM binding z-score |
| --- | --- |
| ATGTCTAGGTAACCAAGTTCAGTGAATGCCGAAC | 0.0462 |
| TCTATTAGTTGAAGGGCAAGCGACGAGTCCGTTT | 0.42 |
| TCTGCGAGGTCAGTTGGTCAGCTAACGAGCTGCC | 2.02 |
| AGAATGAGGTTACCAAAGATCCGGGAAACGCTTG | 0.821 |
| GCTAGCAGGCCATTTGGGTCACTCCATGACGGGC | -0.282 |
| CTCGAAAGGTCGGTTGAGGTGAGGATACGGATAA | 0.312 |
| CCTATTAGTTGACCATAATGGCAACCGAAGCTCG | 0.742 |
| CCTACTGGACCACGAAAGGTCATTGATTCAGTGA | 0.692 |
| CTTCAAAGTTCAAGGTAACGTAACAGAAAGCAGC | 0.994 |
| TCGAGTAGGTTACCAATCGGGCATTCAGCTTTCT | -0.0689 |
| AGAACGAGGGCAATGAGATGATAGCACGGGTGGC | 1.03 |
| CCGAGTAGGTTTTGGGGCATTCAGGCAACGGTGA | -0.353 |
| CCTATTAGTTGACCATAAGTGCAACCGAAGCTCG | 1.12 |
| TCATATAGGTAAATGCTAGGTGAAAGTTCGATCT | 1.55 |
| CGTCCAAGGTCAGAGCGGTCAGTGAATGCCGAGT | -0.349 |
| TAGCCTAGGTCCTGGGCCAGTATACCACGCGAAC | -0.0149 |
| GGAACGACGGCAAAGTTGATAGCATCTGTCGACG | -0.0147 |
| GTACCAAGGTGAGTAGGTCGTTGATGAGTAGGCG | -0.145 |
| CGAACTAGGTCCAGGACAGTGAATCTCCGCACGC | -0.489 |
